The values that follow come from the supplement of paper PMC6522484.

The structures appear in SMILES notation. ± gives the standard deviation of the averaged measurements.

Test [1] has as its system DLD1. Nature of the test: cell viability (CellTiter-Glo) relative to plate median (fraction of plate median); higher = more viable cells. The conditions noted are these: 5 µM; treatment time 24 h; reporter: 7TFP. The method, boiled down:
(§1)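 Library compounds were added at a final concentration of 5 µM for 24 h to colorectal cancer cells stably transduced with a lentiviral TCF/Wnt firefly luciferase reporter. Reported values are firefly luciferase or CellTiterGlo luminescence, normalised per well to the plate median. Each value averages two independent replicates.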

For a further test, the system named is HCT116. The test is described as above. The conditions noted are these: 5 µM; treatment time 24 h; reporter: TCF4/Wnt. The method, boiled down: as §1
The subject of test [2] is SW480. Described as above. The conditions noted are these: 5 µM; treatment time 24 h; reporter: 7TFP. The method, boiled down:
as §1

For test [3], the system named is DLD1. Nature of the test: TCF/Wnt firefly luciferase reporter signal relative to plate median (fraction of plate median); higher = higher Wnt reporter signal. To be noted: 5 µM; treatment time 24 h; reporter: 7TFP. The method, boiled down: as §1
Test [4] deals with SW480. The test is described as above. To be noted: 5 µM; treatment time 24 h; reporter: 7TFP. The method in brief:
as §1

In the case of `CCCCCC[C@H]1CC[C@@](O)([C@@](C)(O)C(=O)N[C@@H]2C(=O)N3NCCC[C@@H]3C(=O)N(O)[C@@H](COC)C(=O)NCC(=O)N3NCCC[C@H]3C(=O)N(O)[C@H](C)C(=O)O[C@H]2C)OC1C` (stereo not given in full) [Diperamycin], the cell viability in the test on DLD1 [1] stood at 1.15 ± 0.099; in the test with HCT116, 1.23 ± 0.035; in the test on SW480 [2], 1.11 ± 0.099. Further, the figures for the “TCF/Wnt firefly luciferase reporter signal” value with DLD1 [3] and in the test with SW480 [4] were 1.06 ± 0.11 and 0.926 ± 0.0014, respectively.
As to `N=C(NCCCCCCNC(=N)NC(=N)Nc1ccc(Cl)cc1)NC(=N)Nc1ccc(Cl)cc1`, the values for the cell viability in the test with DLD1 [1], in the test on HCT116 and with SW480 [2] were 0.952 ± 0.031, 1.02 ± 0.11 and 1.07 ± 0.028, respectively. The “TCF/Wnt firefly luciferase reporter signal” value was 1.07 ± 0.021 with DLD1 [3] and 0.851 ± 0.052 in the test on SW480 [4].
The matching figures for `OC1=Cc2c(O)cc(O)cc2OC1(O)c1ccc(O)c(O)c1` (stereo not given): 0.963 ± 0.053, 1.07 ± 0.17, 0.943 ± 0.044, 0.923 ± 0.07 and 0.9795 ± 0.0021.
For the compound `CC1(C)Oc2ccc3ccc(=O)oc3c2CC1O` (stereo not given), the cell viability in the test with DLD1 [1] was found to be 0.993 ± 0.011; in the test with HCT116 it was 1.01 ± 0.042; in the test on SW480 [2] it was 1.07 ± 0.021. Moreover, the results for the “TCF/Wnt firefly luciferase reporter signal” value in the test on DLD1 [3] and in the test with SW480 [4] were 0.996 ± 0.19 and 0.791 ± 0.089, respectively.
With `CCCCC[C@H](CC(=O)O)C(=O)O`, the cell viability in the test on DLD1 [1] was determined as 0.996 ± 0.091; in the test on HCT116, 0.953 ± 0.095; with SW480 [2], 0.974 ± 0.03. Also, the figures for the “TCF/Wnt firefly luciferase reporter signal” value in the test with DLD1 [3] and in the test on SW480 [4] were 1.15 ± 0.085 and 1.03 ± 0.021, respectively.
The matching figures for `O=C1c2c(O)cccc2Cc2cccc(O)c21`: 0.945 ± 0.025, 1.02 ± 0.074, 1.08 ± 0.05, 0.988 ± 0.031 and 0.933 ± 0.017.
Consider `O=C(Nc1ccccc1)Nc1ccccc1`, for which the cell viability with DLD1 [1] stood at 1.02 ± 0.13; with HCT116, 0.996 ± 0.048; with SW480 [2] it was 1.05 ± 0.092. Also, the “TCF/Wnt firefly luciferase reporter signal” value in the test with DLD1 [3] came out at 1.2 ± 0.11; with SW480 [4], 1.01 ± 0.04.
With `O=c1cc(-c2ccc(O)cc2)oc2cc(O)cc(O)c12`, the figures for the cell viability with DLD1 [1], with HCT116 and in the test on SW480 [2] were 0.982 ± 0.026, 1.07 ± 0.028 and 1.02 ± 0.014, respectively. The results for the “TCF/Wnt firefly luciferase reporter signal” value with DLD1 [3] and in the test with SW480 [4] were 1.105 ± 0.0071 and 1.03 ± 0.05, respectively.
With `CC[C@H](C)[C@@H]1NC(=O)[C@H](C)NC1=O` [Cyclo(alanylisoleucyl)], the cell viability in the test with DLD1 [1] is 1.05 ± 0.12; in the test with HCT116, 1.165 ± 0.0071; with SW480 [2], 1.07 ± 0.014. Moreover, the “TCF/Wnt firefly luciferase reporter signal” value worked out at 1.05 ± 0.028 in the test with DLD1 [3] and 0.992 ± 0.15 with SW480 [4].
On to `CC/C(=C(/CC)c1ccc(O)cc1)c1ccc(O)cc1`, for which the cell viability with DLD1 [1] amounted to 0.959 ± 0.072; with HCT116, 0.845 ± 0.021; with SW480 [2], 0.982 ± 0.11. Besides, the “TCF/Wnt firefly luciferase reporter signal” value with DLD1 [3] turned out to be 1.06 ± 0.18; in the test on SW480 [4], 1.13 ± 0.028.
For the compound `O=C1C=CC(=C(c2ccc(O)cc2)c2ccc(O)cc2)C=C1`, the figures for the cell viability in the test on DLD1 [1], in the test on HCT116 and in the test on SW480 [2] were 0.99 ± 0.057, 0.944 ± 0.018 and 1.01 ± 0.035, respectively. In addition, the results for the “TCF/Wnt firefly luciferase reporter signal” value in the test with DLD1 [3] and with SW480 [4] were 0.851 ± 0.038 and 0.93 ± 0.099, respectively.
For `CO[C@H]1C=C[C@@]23c4cc5c(cc4CN(C[C@@H]2O)[C@H]3C1)OCO5`, the cell viability with DLD1 [1] was 0.864 ± 0.075; in the test with HCT116 it was 0.847 ± 0.069; in the test with SW480 [2], 0.862 ± 0.035. Also, the figures for the “TCF/Wnt firefly luciferase reporter signal” value in the test with DLD1 [3] and in the test on SW480 [4] were 0.857 ± 0.057 and 0.901 ± 0.18, respectively.
For `O=c1[nH]c(=O)n([C@H]2C[C@H](O)[C@@H](CO)O2)cc1F`, in that order: 0.609 ± 0.026, 1.05 ± 0.057, 0.963 ± 0.024, 0.688 ± 0.12 and 0.971 ± 0.069.
For `Nc1cc(-c2ccncc2)c[nH]c1=O`, the cell viability in the test on DLD1 [1] was 1.03 ± 0.042; with HCT116, 0.99 ± 0.057; in the test with SW480 [2] it was 0.928. Also, the “TCF/Wnt firefly luciferase reporter signal” value with DLD1 [3] is 0.903 ± 0.032; in the test with SW480 [4] it was 0.94 ± 0.054.
As to `CC1(C)O[C@H]2[C@H](O)C[C@](O)(C(N)=O)C[C@H]2O1`, the figures for the cell viability with DLD1 [1], in the test with HCT116 and in the test on SW480 [2] were 1.08 ± 0.035, 1.17 ± 0.15 and 1.09 ± 0.021, respectively. Also, the “TCF/Wnt firefly luciferase reporter signal” value in the test with DLD1 [3] worked out at 1.07 ± 0.15; in the test on SW480 [4], 0.916 ± 0.055.
On to `C[C@@H]1O[C@H]2O[C@@H]3[C@@H](C)OC(c4ccc5c(c4O)C(=O)c4ccc(C[C@@](C)(O)CC(=O)O)c(O)c4C5=O)C[C@H]3O[C@H]2CC1=O` (stereo not given in full) [Fridamycin D], for which the figures for the cell viability with DLD1 [1], in the test with HCT116 and in the test with SW480 [2] were 1.14 ± 0.099, 0.942 ± 0.12 and 1.02 ± 0.021, respectively. Besides, the figures for the “TCF/Wnt firefly luciferase reporter signal” value in the test with DLD1 [3] and in the test with SW480 [4] were 1.14 ± 0.057 and 1.08 ± 0.021, respectively.
Regarding `CNCCc1ccccn1`, the cell viability in the test with DLD1 [1] is 0.835 ± 0.059; in the test on HCT116, 0.979 ± 0.086; in the test with SW480 [2] it was 0.958 ± 0.027. Also, the “TCF/Wnt firefly luciferase reporter signal” value with DLD1 [3] was found to be 1.08 ± 0.21; in the test with SW480 [4], 1.1 ± 0.05.
The matching figures for `CC(=O)OCC(=O)[C@@]1(O)CC[C@H]2[C@@H]3CCC4=CC(=O)C=C[C@]4(C)[C@H]3[C@@H](O)C[C@@]21C`: 0.992 ± 0.04, 0.864 ± 0.1, 0.936 ± 0.0042, 1.08 ± 0.11 and 1.11 ± 0.092.
For the compound `CC1=NN(c2ccccc2)C(=O)C1`, the results for the cell viability with DLD1 [1], with HCT116 and in the test on SW480 [2] were 1.03 ± 0.054, 0.921 ± 0.021 and 1.03 ± 0.06, respectively. For the same compound, the “TCF/Wnt firefly luciferase reporter signal” value with DLD1 [3] turned out to be 0.979 ± 0.14; with SW480 [4], 1.01 ± 0.025.
For `CCN(CC)CCOc1ccc2c(c1)C(=O)c1cc(OCCN(CC)CC)ccc1-2`, the cell viability with DLD1 [1] was found to be 0.941 ± 0.083; in the test with HCT116 it was 0.925 ± 0.072; with SW480 [2], 0.998 ± 0.045. In addition, the “TCF/Wnt firefly luciferase reporter signal” value in the test on DLD1 [3] worked out at 1.05 ± 0.093; with SW480 [4] it was 1.02 ± 0.06.
In the case of `CC(C)/C(O)=C1/C(=O)O[C@@H](c2ccoc2)[C@]2(C)C(O)[C@@H](O)[C@@]34OC5(C)OC67CC(C)(C(O)[C@]6(O)[C@@H](O)[C@]3(O5)C12)[C@H](CC(=O)O)[C@]74C` (stereo not given in full), the cell viability in the test on DLD1 [1] was found to be 0.869 ± 0.11; in the test on HCT116, 0.985 ± 0.05; in the test with SW480 [2], 1 ± 0.026. Moreover, the “TCF/Wnt firefly luciferase reporter signal” value turned out to be 1.04 ± 0.028 in the test on DLD1 [3] and 1.02 ± 0.042 with SW480 [4].
With `CC(=O)c1oc(C)c2c1C(=O)c1cccc(O)c1C2=O` [Bhimamycin B], the cell viability was 0.955 ± 0.019 with DLD1 [1], 1.01 ± 0.015 in the test with HCT116 and 0.9505 ± 0.00071 in the test with SW480 [2]. Also, the “TCF/Wnt firefly luciferase reporter signal” value was 1.02 ± 0.035 in the test on DLD1 [3] and 1.1 ± 0.028 in the test with SW480 [4].
The matching figures for `CC(=O)CC(=O)CCC(=O)O`: 1.02 ± 0.11, 0.996 ± 0.12, 0.935 ± 0.033, 0.844 ± 0.13 and 0.939 ± 0.02.
On to `COc1ccc(CN(CCN(C)C)c2ncccn2)cc1`, for which the cell viability stood at 0.994 ± 0.0057 in the test on DLD1 [1], 0.969 ± 0.086 in the test with HCT116 and 1 ± 0.055 in the test with SW480 [2]. The “TCF/Wnt firefly luciferase reporter signal” value in the test on DLD1 [3] turned out to be 0.9635 ± 0.00071; with SW480 [4] it was 0.931 ± 0.021.
For the compound `C[C@H]1[C@H](C)CC[C@]2(C(=O)O)CC[C@]3(C)C(=CC[C@@H]4[C@@]5(C)CC[C@H](O)C(C)(C)[C@@H]5CC[C@]43C)[C@H]12`, the cell viability was 0.978 ± 0.014 with DLD1 [1], 1.04 ± 0.014 in the test on HCT116 and 1.03 ± 0.021 with SW480 [2]. Also, the “TCF/Wnt firefly luciferase reporter signal” value turned out to be 1.07 ± 0.057 in the test with DLD1 [3] and 1.06 ± 0.014 with SW480 [4].
On to `C[C@]12C=CC(=O)C=C1CC[C@@H]1[C@@H]2[C@@H](O)C[C@@]2(C)[C@H]1CC[C@]2(O)C(=O)COP(=O)(O)O`, for which the cell viability with DLD1 [1] is 1.04 ± 0.021; with HCT116, 1; with SW480 [2], 0.943 ± 0.033. Also, the figures for the “TCF/Wnt firefly luciferase reporter signal” value in the test with DLD1 [3] and with SW480 [4] were 1.04 ± 0.14 and 1.06 ± 0.014, respectively.
For `CCN1CCCC(OC(=O)C(c2ccccc2)c2ccccc2)C1` (stereo not given), in that order: 0.981, 1.01, 0.953 ± 0.025, 0.941 ± 0.076 and 1.01 ± 0.07.
